# TDP1 cell noCPT: qHTS for Inhibitors of human tyrosyl-DNA phosphodiesterase 1 (TDP1): qHTS in cells in absence of CPT; 420,000 compounds, 15% hits; AID 686978, 2013; Potency, µM (top dose mostly 46.2 µM), without a hit: top-dose activity change, negative = growth inhibition, hits mostly inhibitors; DT40 Tdp1-/- hTDP1 cells, no CPT, ATP luminescence, 48 h; note: potency is the fitted concentration of half-maximal effect; nearly all actives have a fitted effect of over 55% in size
#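 Chicken DT40 Tdp1-/- cells complemented with human TDP1, screened without camptothecin (DMSO vehicle only), 400 cells/well. Compounds pin-transferred, cells incubated at 37 °C for at least 48 hr. Growth read as ATP-dependent luminescence (CellTiter-Glo, 30 min at RT).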
# HT1080 IDH1KD tx: qHTS for induction of synthetic lethality in tumor cells producing 2HG: qHTS for the HT-1080-IDH1KD cell line; HT-1080 IDH1 knockdown viability, ATP luminescence, 48 h; Potency, µM (doses to about 46.1 µM), for inactives: at the top dose activity, negative = toxicity, most hits filed as cytotoxic; 360,000 compounds, 2% hits;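 note: potency is the fitted concentration of half-maximal effect; 0% = DMSO wells and -100% = cell-free medium wells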
#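 Viability of IDH1-knockdown HT-1080 fibrosarcoma cells was assessed by CellTiter-Glo after 48 h at 37 °C with titrated compound; concentration-effect curves were classified by fit quality and response size.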
# DT40 TDP1 CPT: qHTS for Inhibitors of human tyrosyl-DNA phosphodiesterase 1 (TDP1): qHTS in cells in presence of CPT | chicken DT40 Tdp1-/-;hTDP1 cells + 20 nM CPT, ATP luminescence, 48 h | Potency, µM (doses to about 46.2 µM), without a hit: at the highest dose activity change, negative = growth inhibition, usual class: inhibitors | 420,000 compounds, 12% hits | AID 686979, 2013; note: potency is the fitted concentration of half-maximal effect; nearly all actives have a fitted effect of over 55% in size
#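 Chicken DT40 Tdp1-/- cells complemented with human TDP1, 400 cells/well, exposed to compounds plus 20 nM camptothecin for at least 48 h at 37 C; viability read as ATP content by CellTiter-Glo luminescence.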
# HT1080NT lethal: qHTS for induction of synthetic lethality in tumor cells producing 2HG: qHTS for the HT-1080-NT fibrosarcoma cell line | HT-1080-NT fibrosarcoma viability, CellTiter-Glo ATP luminescence, 48 h | Potency, µM (doses to about 46.1 µM), inactives show top-dose activity, negative = less viability, hits mostly cytotoxic | 360,000 compounds, 1.6% hits | AID 686970, 2013;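 note: NT is the 2HG producing partner of a matched IDH1 knockdown line; potency is the fitted concentration of half-maximal effect; 0% = DMSO-treated cells and -100% = media-only wells without cells; nearly all actives have a fitted effect of over 55% in size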
#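 Toxicity toward the 2HG-producing NT line was scored as %Activity, normalised to DMSO and no-cell wells, from CellTiter-Glo luminescence after 48 hours' treatment.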
# IL1B secr inh: qHTS for Inhibitors of Inflammasome Signaling: IL-1-beta AlphaLISA Primary Screen. 360,000 compounds, 4.7% hits. THP-1 LPS/ATP IL-1B secretion, AlphaLISA, 16 h; active compounds read low. activity change, % at 57.5 µM; in the data active = activity change below about -50%; inconclusive = mostly about -30% to -49%
#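 THP-1 cells pretreated 1 hr with compounds (up to 57.5 uM final), then stimulated with LPS (250 ng/mL final) plus ATP (1.25 mM final); secreted IL-1B measured by AlphaLISA after 16 hr, decreased signal indicating inhibition.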
# 12-LOX inh: Primary qHTS assay for inhibitors of human arachidonate 12S-lipoxygenase (ALOX12): Round 2. Polyunsaturated fatty acid lipoxygenase ALOX12 (Homo sapiens), P18054. Potency, µM (highest dose often 108 µM), for inactives: top-dose activity change, negative = inhibition, most hits filed as inhibitors. 580,000 compounds, 1.1% hits. purified 12hLO, xylenol orange hydroperoxide absorbance; note: potency is the fitted concentration of half-maximal effect
# Target sequence (P18054 whole entry, looked up): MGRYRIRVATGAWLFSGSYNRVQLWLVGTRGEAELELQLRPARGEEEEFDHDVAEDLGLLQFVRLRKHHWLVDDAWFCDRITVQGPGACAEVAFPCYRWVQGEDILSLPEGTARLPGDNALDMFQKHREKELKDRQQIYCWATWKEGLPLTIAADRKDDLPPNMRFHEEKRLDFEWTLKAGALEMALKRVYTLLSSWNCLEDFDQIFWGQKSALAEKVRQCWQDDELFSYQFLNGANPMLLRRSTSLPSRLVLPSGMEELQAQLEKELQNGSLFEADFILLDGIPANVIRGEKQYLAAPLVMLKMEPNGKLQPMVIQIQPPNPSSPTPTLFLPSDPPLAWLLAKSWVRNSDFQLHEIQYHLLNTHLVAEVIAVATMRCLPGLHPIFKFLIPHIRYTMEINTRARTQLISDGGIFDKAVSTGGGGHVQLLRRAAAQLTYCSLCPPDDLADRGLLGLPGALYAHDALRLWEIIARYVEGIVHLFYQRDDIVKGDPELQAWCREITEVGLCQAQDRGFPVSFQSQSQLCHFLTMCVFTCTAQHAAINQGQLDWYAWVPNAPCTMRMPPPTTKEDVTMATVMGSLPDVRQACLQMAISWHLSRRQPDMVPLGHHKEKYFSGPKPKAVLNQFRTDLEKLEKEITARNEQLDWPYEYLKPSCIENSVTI
#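 Purified human 12hLO (150 nM final) in 25 mM Hepes, 0.01% Triton X-100, pH 7.0 was preincubated 15 min at room temperature with compound. Then 40 uM arachidonic acid was added, 30 min. Hydroperoxide was read by Fe-XO absorbance ratio 573/405 nm.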
# Starred values were filed as active, the others as inactive; ? = inconclusive; . = no result shown; [ ] = another dose, or the depositor's remark. This excerpt belongs to a sample that is enriched for hits. Unless noted, calls come from the whole dose curve; as a rule, active = well fitted curve in the direction sought with a large enough effect; inconclusive = small, poorly fitted or top-dose-only effect, or another doubt; inactive = no such curve, though single readings can be large; an effect the other way counts as inactive or inconclusive. Unless noted, % is set by controls: 0 for no effect and ±100 for the full control effect.
SMILES,TDP1 cell noCPT,HT1080 IDH1KD tx,DT40 TDP1 CPT,HT1080NT lethal,IL1B secr inh,12-LOX inh
C=CC[n+]1c(/C=C2\C=Cc3cc(C)ccc3N2CC)ccc2ccccc21,0.073µM*,13µM*,0.18µM*,?,-88*,0%
CCOc1ccc(N/C(N)=N/c2nc(CSc3nnc(C)s3)cc(=O)[nH]2)cc1,0.58µM*,0.92µM*,0.65µM*,0.21µM*,37,-4%
O=C(c1ccncc1)N(c1ccc2oc3c(c2c1)CCCC3)S(=O)(=O)c1ccc(F)cc1,?,?,?,-24%,-138*,-7%
O=C(NCCN1CCC(n2c(=O)[nH]c3ccccc32)CC1)c1cccnc1Cl,-28%,12%,?,15%,?,-2%
CC(C)(C)c1ccc(S(=O)(=O)[C@H]2CS(=O)(=O)C[C@@H]2N2CCN(c3ncccn3)CC2)cc1,.,.,.,.,.,9%
CN1CCN(C(=S)NC(=O)/C=C/c2cccc3ccccc23)CC1,-17%,?,-12%,10µM*,14,-19%
COc1ccccc1NC(=O)CCN1C(=O)/C(=C/c2cc(OC)c(OC)c(OC)c2)SC1=S,15µM*,2%,?,0%,-2,15%
CC(=O)c1ccc(NC(=O)N[C@H]2C[C@@](O)(C(=O)N[C@H](CC(C)C)C(N)=O)C[C@@H](O)[C@@H]2O)cc1,.,.,.,.,.,0%
CCCCOc1ccc(C(=O)NCCN2CCC(n3c(=O)[nH]c4ccccc43)CC2)cc1,?,16µM*,?,?,-17,?
COc1cc(-c2nc(C(=O)NC3CCN(Cc4ccccc4)CC3)cc3c2[nH]c2ccccc23)cc(OC)c1OC,13µM*,?,12µM*,?,-12,.
O=C(Cn1ccc2cc(S(=O)(=O)N3CCCCCC3)ccc21)NCc1ccccc1Cl,?,.,?,.,.,-9%
CCOc1ccc2nc(N3CCCC(C(=O)NCCCOC)C3)sc2c1 (stereo unspecified),18µM*,.,16µM*,.,.,11%
O=C(NCCc1ccc(Cl)cc1)Nc1ccc(F)cc1,?,-4%,?,3%,-26,-6%
Cn1ccnc1C(NC(=O)c1ccc[nH]1)c1ccccc1 (stereo unspecified),.,.,.,.,.,30%
COc1ccc(-n2c(C)c3c(C)nnc(C)c3c2C)cc1OC,15µM*,-3%,16µM*,-1%,23,-1%
CCCCOc1ccc(-c2nnn(CC(=O)NCc3ccco3)n2)cc1,4.6µM*,7.9µM*,4.6µM*,7.1µM*,30,1%
O=C(NCc1ccc2c(c1)OCO2)c1nc(-c2ccccc2)c2ccccn12,.,.,.,.,.,-15%
O=C(NC(NC(=S)Nc1cccc(Cl)c1)C(Cl)(Cl)Cl)OCc1ccccc1 (stereo unspecified),18µM*,?,?,?,?,?
O=C(/C=N/NC(=O)c1ccccc1Br)c1ccccc1,?,-8%,?,-3%,-6,4%
Cc1nc(N2CCOCC2)c2c3c(sc2n1)CCC3,?,-13%,-8%,0%,16,9%
CCOc1ccc(NC(=O)Cn2c(=O)n(-c3ccccc3)c(=O)c3ccc(C(=O)NCc4ccc5c(c4)OCO5)cc32)cc1,21µM*,.,21µM*,.,.,-23%
Cc1ccc(-n2cc(CN3CCC(CCO)CC3)c(-c3cccc(C)c3)n2)cc1,.,.,.,.,.,14%
Cc1ccc(C(=O)Nc2ccc(Oc3ccc(C(=O)O)c(C(=O)O)c3)cc2)cc1C,1%,1%,23µM*,3%,12,-23%
O=C(O)CCCC(=O)N1CCN(c2ccccc2Cl)CC1,.,.,.,.,.,-3%
CC(C)c1ccc(CN2CCC2(C)C(=O)Nc2ccc3c(c2)OCO3)cc1 (stereo unspecified),8.2µM*,?,?,?,21,2%
SMILES,TDP1 cell noCPT,HT1080 IDH1KD tx,DT40 TDP1 CPT,HT1080NT lethal,IL1B secr inh,12-LOX inh
C=CCn1c(SCc2c(F)cccc2Cl)nnc1-c1ccco1,16µM*,8%,21µM*,17%,-26,-9%
Cc1cnc(C2CCN(C(=O)Nc3ccccc3F)C2)n1C(C)C (stereo unspecified),.,.,.,.,.,50%
COc1cc(C(=O)NC(=S)NNC(=O)c2ccc3c(c2)OCO3)cc(OC)c1OC,?,?,?,?,39,-18%
Cc1ccc(C(C(=O)NCc2ccc(O)cc2)N(C)C)cc1 (stereo unspecified),.,.,.,.,.,18%
Cc1cc(Cl)c2oc(C(=O)N(C)CCCN3CCOCC3)c(C)c2c1,16µM*,-4%,?,-29%,0,0%
CC(C)C[C@H]1CNC(=S)N1CC1CCCN1C[C@H](Cc1ccccc1)N1C[C@H](Cc2ccc(O)cc2)N(CC2CCCCC2)C1=S (stereo partly specified),?,?,?,-27%,?,?
CCOc1ccccc1NC(=O)CC1C(=O)Nc2ccccc2N1C(=O)c1ccccc1OC (stereo unspecified),.,.,.,.,.,-19%
Cc1ccccc1C(=O)OCC(=O)N(C)c1c(N)n(Cc2ccccc2)c(=O)[nH]c1=O,1%,3%,5%,3%,-4,-2%
O=C(NCc1cc(C(F)(F)F)cc(C(F)(F)F)c1)C1CC(c2ccc(C(F)(F)F)cc2)=NO1 (stereo unspecified),?,4%,?,1%,?,15%
Cc1ccc(NC(=O)c2ccc(NC(=O)N3CCSc4ncccc43)cc2)cc1Cl,12µM*,.,16µM*,.,.,?
CCN(CC)c1ccc(/C=C/C(=O)c2cccnc2)cc1,21µM*,-8%,?,15%,6,-19%
CC[n+]1c(/C=C2/C=C(C)CC(C)(C)C2)sc2ccc(OC)cc21,1.2µM*,?,2.3µM*,21µM*,-112*,?
C/C(=N/Nc1cccc(Cl)c1)c1ccccc1Br,.,.,.,.,.,-65%
Cn1c(=O)c2c(nc(NCCc3ccccc3)n2Cc2cccc(Br)c2)n(C)c1=O,13µM*,.,12µM*,.,.,0%
O=C(CSc1nnnn1-c1ccccc1C(F)(F)F)Nc1ccc2nccnc2c1,.,.,.,.,.,-8%
CN(C)CCCN(C(=O)c1cc2cc([N+](=O)[O-])ccc2s1)c1nc2cc3c(cc2s1)OCCO3,2.3µM*,?,1.3µM*,?,0,-3%
CCc1ccc(NC(=O)C(=O)NCC2CCCN2S(=O)(=O)c2ccccc2)cc1 (stereo unspecified),21µM*,?,?,0%,-11,11%

# Screening results deposited in PubChem BioAssay by National Center for Advancing Translational Sciences (NCATS).
